Compounds with a hit are over-represented: about 1.3% of the library has one in this group of screens.
SRC1 inh: human NCOA1 inhibition; Q15788; HEK293 GAL4-SRC1 luciferase reporter, luminescence; inhibition, % at 3.6 µM; 0.12% of 360,000 active;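 active means inhibition above the campaign mean plus 3 SD, with each screening campaign given its own cutoff, cut at about 60% in these data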;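 further: 0% = DMSO treated cells and 100% = gossypol at 36 µM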
NCOA2 inhibitor: inhibits human steroid receptor coactivator 2 | HEK293 GAL4-SRC2 luciferase reporter, luminescence | inhibition, % at 9 µM | 0.17% of 370,000 active | AID 651957;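 active means inhibition above the mean inhibition of all tested compounds plus 3 SD, set per campaign, cut at about 52% in these data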;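 further: 0% = DMSO treated cells and 100% = cells given Gossypol at 36 µM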
Gli-Sufu antag: Gli-Sufu pathway antagonism; inhibition, % at 5 µM; 0.74% of 340,000 active; Sufu-KO-LIGHT fibroblasts, Gli luciferase reporter luminescence;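 active means inhibition above about 55%, limit read from the data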;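 further: 0% = DMSO-treated cells and 100% = wells with medium but no cells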
COUP-TFII inh: NR2F2 (human) inhibition, primary screen | AID 686940 | inhibition, % at 8.6 µM | 0.7% of 370,000 active | HEK293T NGFI-A luciferase reporter, luminescence | P24468;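 active means inhibition above a per-plate cutoff, mean inhibition of test wells between control levels plus 3 SD, cut at about 38% in these data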;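 further: cells cotransfected with COUP-TFII expression vector driving the NGFI-A reporter; 0% = median of COUP-TF2 test wells and 100% = reporter-only cells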
NR5A2 inv ag: suppresses constitutive activity of human LRH-1; HEK293T StAR-luciferase reporter, LRH-1 transfected, 24 h; inhibition, % at 3.6 µM; O00482; 0.13% of 360,000 active; AID 602396;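 active means inhibition above the mean inhibition of all tested compounds plus 3 SD, cut at about 73% in these data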;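 further: 0% = DMSO wells and 100% = reporter-only cells lacking LRH-1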
Target sequence (O00482 whole entry, looked up): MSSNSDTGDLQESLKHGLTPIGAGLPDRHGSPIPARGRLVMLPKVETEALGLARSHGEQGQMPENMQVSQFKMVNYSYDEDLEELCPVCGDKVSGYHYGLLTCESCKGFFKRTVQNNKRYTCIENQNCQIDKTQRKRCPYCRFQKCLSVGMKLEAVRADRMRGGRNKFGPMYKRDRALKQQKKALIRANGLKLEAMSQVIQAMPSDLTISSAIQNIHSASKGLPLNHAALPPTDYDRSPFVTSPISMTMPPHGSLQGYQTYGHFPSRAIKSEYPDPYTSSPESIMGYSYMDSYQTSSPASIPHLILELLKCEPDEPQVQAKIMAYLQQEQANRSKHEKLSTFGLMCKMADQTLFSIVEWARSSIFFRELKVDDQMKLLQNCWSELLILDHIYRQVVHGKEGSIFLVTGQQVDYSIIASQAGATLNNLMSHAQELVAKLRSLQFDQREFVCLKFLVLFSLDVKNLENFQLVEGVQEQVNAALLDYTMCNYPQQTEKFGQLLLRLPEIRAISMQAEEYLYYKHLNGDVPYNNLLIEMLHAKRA
SRC3 inh: human NCOA3 inhibition | 0.17% of 360,000 active | HEK293 GAL4-SRC3 luciferase reporter, luminescence | inhibition, % at 3.6 µM | AID 588352;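 active means inhibition above a per-campaign cutoff, the mean of all compounds plus 3 SD, cut at about 60% in these data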;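 further: 0% = DMSO-treated cells and 100% = gossypol-treated cells at 36 µM; higher means less SRC3-driven luciferase light from the GAL4 reporter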
The depositor's hits bear a star; x = no result shown.

SMILES	SRC1 inh	NCOA2 inhibitor	Gli-Sufu antag	COUP-TFII inh	NR5A2 inv ag	SRC3 inh
C[N+]1(CC2COC3(CCCCC3)O2)CCCC1 (stereo unspecified)	-1.5	96.9*	-3.2	-12.6	0.7	8.8
Cn1cc(C(=O)N/N=C/c2c(O)ccc3ccccc23)ccc1=O	32.4	40.0	43.0	11.0	24.9	61.6*
Nc1[nH]c(C(=O)c2ccccc2)c(-c2ccc(Cl)cc2)c1C(=O)NCCC1=CCCCC1	x	x	x	9.8	x	x
O=C(O)CCSc1ncnc2sc(-c3ccccc3)cc12	9.8	80.6*	45.7	23.1	15.0	29.9
COc1ccc2c(c1)nc(SCC(C)O)n2C (stereo unspecified)	-31.9	-23.3	-6.6	-17.0	1.9	-5.5
Cc1nnc(-c2ccccc2)c(=O)n1/N=C/c1c(O)ccc2ccccc12	55.2	46.1	91.2*	2.4	20.4	73.7*
CN(C)S(=O)(=O)c1cccc(NC(=S)Nc2cccc3cnccc23)c1	48.6	41.5	-0.8	43.5*	36.8	34.2
O=S1(=O)c2ccc(N3CCCC3)cc2Oc2ccccc2CN1Cc1cn(Cc2ccc(Cl)cc2)nn1	x	-6.3	x	-4.7	x	x
N#C/C(=C\c1ccc(Cl)cc1)C(=O)NC1CC1	-7.9	0.2	6.8	10.7	-1.2	17.6
COC1=C(C)C(=O)C2=C(C1=O)C1C3CC4=C(C(=O)C(OC)=C(C)C4=O)C(CNC(=O)C(C)=O)N3C(C#N)C(C2)N1C (stereo unspecified)	83.9*	62.7*	80.9*	51.6*	96.0*	84.9*
NC(=O)c1c(N)[nH]c(C(=O)c2ccccc2)c1-c1cccc2ccccc12	x	x	x	-6.7	x	x
CC1=C(C(=O)OCc2ccc3c(c2)OCO3)C(c2ccc(O)c([N+](=O)[O-])c2)NC(=O)N1 (stereo unspecified)	51.5	56.0*	-8.5	23.3	-1.2	57.5
CCNC(=S)N/N=C(\C)c1ccc(N2CCOCC2)cc1	3.1	-4.5	4.9	-7.9	-6.8	4.3
CC(C)(C)C(=O)/C(=C/c1ccncc1)n1cncn1	54.0	71.9*	21.7	26.4	52.4	62.7*
O=C(N/N=C/c1cc(Br)ccc1O)c1ccncc1	38.0	7.8	17.9	-15.4	11.3	69.8*
COC(=O)c1cc2c(c3c4cc(F)ccc4n(S(=O)(=O)c4ccccc4)c13)C(=O)N(Cc1ccc(N(C)C)cc1)C2	x	0.1	x	-1.2	x	x
Cc1cc(-c2ccccc2)cc(=O)[nH]1	-35.8	-20.7	2.7	5.1	25.0	2.5
Cc1ccc(/C=C2\SC(=S)N(CCCC(=O)Nc3ccccc3C(=O)O)C2=O)cc1	22.7	65.9*	21.9	14.6	5.4	18.4
O=C(Nc1ccc(NC(=O)c2ccco2)cc1)c1ccc2c(c1)OCCO2	2.8	61.3*	31.5	29.3	-28.2	-2.8
OCC1CCCN(c2nc(CN3CCCCC3)nc3scc(-c4ccccc4)c23)C1 (stereo unspecified)	10.2	-13.1	27.6	2.5	-21.7	18.4
N#Cc1c(N)nc2c(c1-c1ccncc1)CCCCC2	-7.0	-15.7	1.4	-18.0	-11.3	6.6
COc1ccccc1C(=O)Nc1nc2cc3c(cc2s1)OCCO3	-109.7	x	-112.1	x	-144.2	-112.7
O=C(N/N=C\c1c(O)ccc2ccccc12)c1cncc(Br)c1	50.5	17.0	84.7*	-16.9	27.7	68.6*
Cc1cc(C(=O)NNCc2ccccc2)no1	-12.6	1.5	-8.7	7.4	-21.5	3.5
COc1cc2ccccc2ccc1=NO	47.5	54.1*	-12.3	14.9	36.3	48.6
SMILES	SRC1 inh	NCOA2 inhibitor	Gli-Sufu antag	COUP-TFII inh	NR5A2 inv ag	SRC3 inh
C=CCNc1nc(-c2ccccn2)nnc1-c1ccccc1	-1.7	21.3	47.5	-45.3	33.3	-2.3
O=c1[nH]c(=O)n([C@H]2C[C@H](O)[C@@H](CO)O2)cc1F	65.8*	15.9	37.5	-32.3	11.2	66.6*
COC(=O)[C@H](CC(C)C)N(CCCc1cn(Cc2ccccc2)nn1)S(=O)(=O)c1ccc(F)cc1Br	x	-3.5	x	-3.0	x	x
O=C(C1CCC1)N1CCN(c2ccnc3cc(Cl)ccc23)CC1	18.4	22.0	25.1	32.2	-7.2	33.4
CC(=O)[C@H]1CC[C@H]2[C@@H]3CCC4=CC(=O)CC[C@]4(C)[C@H]3CC[C@]12C	-0.1	-15.6	7.0	33.6	22.9	11.2
COc1ccc(-c2noc(C3CCCN(C(=O)Nc4ccc5c(c4)OCO5)C3)n2)cc1 (stereo unspecified)	x	-30.1	x	12.4	x	x
O=C1C(=O)N(CCCn2ccnc2)C(c2ccc(Br)cc2)/C1=C(\O)c1ccc2c(c1)OCCO2 (stereo unspecified)	-24.4	-12.3	-10.0	-18.5	-13.4	12.1
COC(=O)[C@]12C[C@H](CC(=O)NCc3cccc4ccccc34)C(=O)N(CCc3ccc(OC)c(OC)c3)C1=C[C@H](COCc1ccccc1)O[C@@H]2C	x	-10.5	x	0.5	x	x
COC(=O)C1CCCN(C(=O)C(Cc2ccc3c(c2)OCO3)NC(C)=O)C1 (stereo unspecified)	x	5.8	x	8.5	x	x
CC1=CC(=O)C(C(C)C)=C/C1=N/OC(=O)c1cccc([N+](=O)[O-])c1	1.0	26.6	3.6	17.0	26.0	16.8
O=C1CC(c2ccc3c(c2)OCCO3)Oc2ccccc21 (stereo unspecified)	-44.2	-81.1	-48.6	-13.9	-76.6	-87.9
Oc1ccc2ccccc2c1N=Nc1ccccn1	8.2	24.1	54.9	24.7	25.1	13.3
Cc1ccc(/C=C2\SC(=S)N(CCCC(=O)Nc3ccc(O)cc3)C2=O)cc1	22.8	66.5*	42.2	30.8	8.9	46.7
C/C(=N\NC(=O)c1nnn(-c2nonc2N)c1-c1ccccc1)c1ccccc1O	45.0	20.0	68.1*	-2.6	23.1	55.6
CCOC(=O)c1[nH]cnc1N=Nc1c(O)ccc2ccccc12	16.5	-4.3	57.3*	-8.3	4.6	4.8
O=C(CCCCCN1C(=O)c2ccccc2C1=O)Nc1ccccc1	-5.3	5.8	-4.8	10.4	4.7	2.9
CC1=C(C(=O)OCc2ccc3c(c2)OCO3)C(c2ccccc2)NC(=O)N1 (stereo unspecified)	70.8*	53.7*	-13.9	29.9	47.4	70.5*
CCOc1ncccc1C(=O)Nc1cc(S(=O)(=O)N2CCCCC2)ccc1C	14.0	-4.8	3.7	-19.3	-7.3	-10.8
Cc1ccc(/C=C2/SC(=S)N(CCCC(=O)Nc3cc([N+](=O)[O-])ccc3O)C2=O)cc1	-27.9	55.0*	22.7	24.4	3.2	13.5
O=C(NN=Cc1c(O)ccc2ccccc12)c1ccncc1	41.3	40.2	86.7*	-13.1	91.0*	75.4*
O=C(Nc1ccc(Cl)c(S(=O)(=O)N2CCOCC2)c1)c1ccc(OCC2CCCO2)cc1 (stereo unspecified)	38.2	x	36.7	x	65.5	73.3*
COc1ccc(CNC(=O)c2cc3c(C)nc4ccccc4c3o2)c(OC)c1	36.4	x	56.6*	x	42.5	-9.7
Cc1ccc(-c2csc(NC(=O)COc3ccc(N(C)S(=O)(=O)c4ccc(C)cc4)cc3)n2)cc1	0.2	5.3	7.0	7.5	16.0	21.9

Screening data deposited in PubChem BioAssay by several laboratories.
